High-throughput results from PubChem.
ELG1 DNA repair – qHTS screen for small molecules that inhibit ELG1-dependent DNA repair in human embryonic kidney (HEK293T) cells expressing luciferase-tagged ELG1; Potency, µM (doses to about 46.1 µM), for the others: at the highest dose activity change, negative = inhibition, usual class: inhibitors; HEK293T ELG1-luciferase reporter, luminescence, 16 h; DNA damage induced by 5-fluorouridine; 2.3% of 330,000 active; also: % is scaled to controls: 0 for no effect and ±100 for the full control effect; nearly all actives have a fitted effect of over 55% in size
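Quantitative HTS, concentration-response format. 2,000 cells/well co-treated with 5-fluorouridine and compound, 16 hr in 5% CO2 at 37 °C; ONE-Glo luminescence read after 30 min.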
NPC1 promoter act – qHTS Assay for NPC1 Promoter Activators. Huh7 NPC1 promoter luciferase reporter, 24 h. Potency, µM (top dose mostly 9.22 µM), for inactives: at the highest dose activation, usual class: activators. 2.4% of 320,000 active; also: % of control where 0% means no effect; nearly all actives have a fitted effect of over 60% in size
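Huh7 cells stably carrying NPC1 promoter–luciferase, plated in Opti-MEM with 10% FBS for 2 h, were exposed to compound in DMSO for 24 h at 37 °C; luciferase reagent was added for 10 min and luminescence read.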
ELG1 genotox – qHTS screen for small molecules that induce genotoxicity in human embryonic kidney (HEK293T) cells expressing luciferase-tagged ELG1; HEK293T ELG1-luciferase reporter, luminescence, 16 h; Potency, µM (series often up to 46 µM), for inactives: at the highest dose activity change, positive = activation, most hits filed as activators; 1.3% of 330,000 active; also: % of control where 0% means no effect; nearly all actives have a fitted effect of over 60% in size
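After overnight (16 hr) compound treatment at 37 °C, ELG1-luciferase HEK293T cells were lysed with ONE-Glo; luminescence quantified 30 min later at room temperature.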
SMN2 splice up – qHTS Assay for Enhancers of SMN2 Splice Variant Expression; HEK293 SMN2-luciferase splicing reporter, luminescence, 30-36 h; AID 1458, 2008; Potency, µM (series often up to 46.1 µM), inactives show at the highest dose activity change, positive = activation, most hits filed as activators; 2.8% of 210,000 active; also: % of control where 0% means no effect; nearly all actives have a fitted effect of over 55% in size
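HEK293 cells carry an SMN2 minigene-luciferase reporter in which exon 7 inclusion puts luciferase in frame. Cells were seeded at 2000 cells/well, attached for 10-12 hours, then exposed to compounds for 30-36 hours at 37C before ONE-Glo luminescence.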
FLuc modulator – qHTS profiling assay for firefly luciferase inhibitor/activator using purifed enzyme and Km concentrations of substrates (counterscreen for miR-21 project); Luciferin 4-monooxygenase (Photinus pyralis), P08659; purified FLuc, Km substrates, luminescence inhibition; Potency, µM (doses to about 57.5 µM), for the others: top-dose activity change, negative = inhibition, most hits filed as inhibitors; 6.9% of 360,000 active; AID 588342, 2011;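 also: plate controls were vehicle for no effect and reference inhibitor for full effect; nearly all actives have a fitted effect of over 55% in size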
Target sequence (P08659 whole entry, looked up): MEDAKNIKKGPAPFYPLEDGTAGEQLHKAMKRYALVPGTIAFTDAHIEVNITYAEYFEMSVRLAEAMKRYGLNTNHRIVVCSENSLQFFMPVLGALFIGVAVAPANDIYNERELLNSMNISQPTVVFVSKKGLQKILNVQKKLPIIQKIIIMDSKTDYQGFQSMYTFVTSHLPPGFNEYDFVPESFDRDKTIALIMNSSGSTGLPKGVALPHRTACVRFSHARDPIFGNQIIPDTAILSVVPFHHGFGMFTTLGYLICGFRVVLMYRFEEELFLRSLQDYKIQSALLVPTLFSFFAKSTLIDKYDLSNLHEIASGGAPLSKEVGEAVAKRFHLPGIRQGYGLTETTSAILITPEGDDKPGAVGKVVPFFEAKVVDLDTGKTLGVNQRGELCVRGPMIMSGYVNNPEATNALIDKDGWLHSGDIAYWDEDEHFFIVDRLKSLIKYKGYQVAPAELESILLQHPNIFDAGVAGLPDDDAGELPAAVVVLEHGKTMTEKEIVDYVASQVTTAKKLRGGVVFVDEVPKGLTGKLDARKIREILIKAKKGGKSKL
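Purified P. pyralis luciferase, 10 nM final, with Km-level 10 uM D-luciferin and 10 uM ATP in 50 mM Tris acetate pH 7.5, 10 mM Mg acetate, 0.01% Tween-20, 0.05% BSA; 6-point qHTS titration about 60 µM downward; luminescence read.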
Rab9 prom act – qHTS Assay for Rab9 Promoter Activators | Huh7 Rab9 promoter-luciferase reporter, luminescence, 24 h | Potency, µM (titrated, usually from 9.22 µM), for inactives: at the highest dose activation, negative = inhibition, hits mostly activators | 2.8% of 320,000 active | AID 485297, 2010; also: % of control where 0% means no effect; nearly all actives have a fitted effect of over 60% in size
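Rab9 promoter-driven luciferase in stably transfected Huh7 cells; 1500 cells/well rested 2 h, exposed to compound in DMSO for 24 h at 37 °C, 5% CO2. Luminescence read 10 min after adding luciferase reagent at ambient temperature.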
An asterisk follows results filed as active; ? = inconclusive; / = no result given; [ ] = remark or other dose. Rows were chosen to be rich in hits. Some 9.2% of all compounds tested hit in one or more screens of this group. Calls follow the shape of the dose curve; as a rule, active = well fitted curve in the direction sought with a large enough effect; inconclusive = small, poorly fitted or top-dose-only effect, or another doubt; inactive = no such curve, though single readings can be large; an effect the other way counts as inactive or inconclusive. Potency is read from the fitted curve at half-maximal effect.

SMILES	ELG1 DNA repair	NPC1 promoter act	ELG1 genotox	SMN2 splice up	FLuc modulator	Rab9 prom act
Cc1ccc(Nc2ncnc3c2oc2ccccc23)cc1	?	2.5µM*	7.3µM*	13µM*	3.4µM*	2µM*
CCN(CC)CCOc1c(Br)ccc2c1sc1nc3n(c(=O)c12)CCC3	-12%	-1%	?	-29%	-2%	-3%
c1ccc(-c2cc(-c3nn4c(-c5ccco5)nnc4s3)c3ccccc3n2)cc1	21µM*	0%	-18%	-46%	3%	-10%
O=C1NC(=O)/C(=C/c2ccc(-c3cccc([N+](=O)[O-])c3)o2)S1	-14%	11%	2%	/	?	21%
c1ccc2nc(-c3ccc4c(c3)OCO4)ccc2c1	?	0.56µM*	2.6µM*	13µM*	0.95µM*	0.32µM*
CCCN(CCC)S(=O)(=O)c1ccc(C(=O)Nc2nnc(COC)o2)cc1	18µM*	-2%	-21%	-54%	?	-9%
O=c1c2c3c(sc2ncn1/N=C/c1ccccc1)CCCC3	?	25%	?	20µM*	11µM*	22%
CCOc1ccc2nc(N3CCCC(C(=O)NCCCOC)C3)sc2c1 (stereo unspecified)	/	/	/	14µM*	12µM*	/
COc1ccc(-c2csc(NC(=O)C3=NN(c4ccccc4)C(=O)CC3)n2)cc1	?	-1%	-11%	-95%	7.6µM*	-3%
CCN(CCNC(=O)C1CCN(Cc2nc(-c3cccc(Cl)c3)oc2C)CC1)c1ccccc1	21µM*	3%	4%	-18%	?	-9%
Cc1cc(C)cc(-n2c(SCC(=O)N3CCCCC3)nc3c([nH]c4ccccc43)c2=O)c1	/	/	/	/	-1%	/
Cc1cccc(C)c1NC(=O)c1cccc2c1-c1ccccc1C2=O	20%	-1%	4%	16%	0%	-6%
O=C(N/N=C/c1ccc(Cl)cc1)Nc1ccccc1	?	?	?	?	4.3µM*	?
CCCC(=O)Nc1nc2ccc(OC)cc2s1	?	0.89µM*	?	10µM*	7.6µM*	1.8µM*
O=c1c2c(nc3cc(-c4ccc(Br)cc4)[nH]n13)CCCC2	-13%	-3%	-3%	/	7%	-2%
N/C(=N\OC(=O)c1cccc(Br)c1)c1ccc(Br)cc1	?	24%	12%	-5%	?	11%
COc1cccc(NC(=O)c2ccc(N3C(=O)C4CC=C(C)CC4C3=O)cc2)c1 (stereo unspecified)	29%	-4%	0%	/	-16%	-7%
COc1cc(Cl)c(C)cc1NC(=O)CC1Oc2ccccc2NC1=O (stereo unspecified)	/	/	/	-1%	-7%	/
COc1ccc(S(=O)(=O)Nc2ccc3c(c2)C(=O)N([C@@H](C)CO)C[C@H](C)[C@H](CN(C)CC2CC2)O3)cc1	5%	/	7%	/	/	/
CCn1cnc2cc(NCc3ccccc3Cl)ccc21	?	?	?	/	17µM*	?
CC(C)c1ccc2oc(-c3cccc(NC(=O)c4ccc5c(c4)OCCO5)c3)nc2c1	/	/	/	-3%	2.1µM*	/
O=C1CC(NS(=O)(=O)c2cc(F)ccc2F)CN1c1ccc2c(c1)OCCO2 (stereo unspecified)	11%	9%	-4%	/	-1%	-2%
Cc1cc(OCC(=O)Nc2ccncc2)c(C)cc1Br	-13%	1%	0%	14%	?	-3%
Cc1cc(OC(=O)c2cccc(C(F)(F)F)c2)c([N+](=O)[O-])c(=O)[nH]1	12%	-5%	2%	/	-2%	2%
O=C(CCCN1C(=O)/C(=C/c2ccc(F)cc2)SC1=S)NCCCn1ccnc1	-8%	-3%	-5%	/	?	-3%
CCCC(=O)Nc1nc(-c2ccccc2)c(CC)s1	?	0%	2%	-9%	-3%	-7%
COC(=O)c1ccc(NC(=O)CSc2ccccc2)cc1	?	19%	?	17%	27µM*	?
